Test systems include SR leukemia; RPMI-8226 leukemia; OVCAR-8 ovarian; OVCAR-5 ovarian; OVCAR-4 ovarian; SK-OV-3 ovarian; IGROV1 ovarian; OVCAR-3 ovarian; HS 578T breast; NCI/ADR-RES ovarian.
Common to all, as to test: NCI-60 one-dose screen, 48 h (100 = growth as untreated, 0 = no growth, -100 = all killed)
What all share (details): 10 µM unless noted

About 83,000 compounds went through this panel and 20% of them were active in at least one assay; those are over-represented in the sample as a whole.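 48-hour exposure, single concentration, 96-well plates; percent growth endpoint where 0 means no net growth. Active: below 10.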 A number with no mark means an inactive call. The source made the active and inactive calls.

The record followed here is PubChem BioAssay (NCI).

With `COc1cc(N)c2nccc(C)c2c1OC`, the growth was 55.5% with SR leukemia; 144% with RPMI-8226 leukemia; 96.4% in the test with OVCAR-8 ovarian; 107% in the test with OVCAR-5 ovarian; 94.4% in the test with OVCAR-4 ovarian; 108% with SK-OV-3 ovarian. Also, the growth was 385% in the test with IGROV1 ovarian, 111% in the test with OVCAR-3 ovarian, 104% with HS 578T breast and 131% in the test with NCI/ADR-RES ovarian.

With `COC(=O)c1ccc2[nH]c(O)c(C(=Nc3ccc(N(C)C(=O)CN4CCN(C)CC4)cc3)c3ccc(CCO)cc3)c2c1`, the growth in the test with SR leukemia is 6.7% (active); in the test with RPMI-8226 leukemia, 30.8%; in the test with OVCAR-8 ovarian it was 64.5%; in the test on OVCAR-5 ovarian, 80.6%; in the test on OVCAR-4 ovarian, 56.6%; in the test with SK-OV-3 ovarian, 39.7%. The growth is 16.5% with IGROV1 ovarian, 52.5% with OVCAR-3 ovarian, 23.9% in the test with HS 578T breast and 104% with NCI/ADR-RES ovarian.

For `C=CCC(CCC(CC=C)C(=O)OCC)C(=O)OCC` (stereo not given), the growth in the test with SR leukemia was 86.7%; with RPMI-8226 leukemia it was 101%; in the test on OVCAR-8 ovarian, 95.2%; with OVCAR-5 ovarian, 106%; in the test on OVCAR-4 ovarian, 102%; in the test on SK-OV-3 ovarian it was 107%. The growth with IGROV1 ovarian was 102%; in the test on OVCAR-3 ovarian, 115%; in the test on HS 578T breast, 107%; in the test on NCI/ADR-RES ovarian, 109%.

For the compound `O=C1N/C(=N\c2nnc(-c3ccc(O)cc3)s2)S/C1=C\c1ccccc1O`, the growth in the test on SR leukemia was 99.4%; in the test with RPMI-8226 leukemia it was 101%; in the test on OVCAR-8 ovarian it was 96.8%; in the test on OVCAR-5 ovarian, 93.7%; with OVCAR-4 ovarian, 88.2%; with SK-OV-3 ovarian, 112%. Also, the growth in the test on IGROV1 ovarian is 99.1%; in the test on OVCAR-3 ovarian, 93.2%; in the test with HS 578T breast, 90.3%; with NCI/ADR-RES ovarian, 97.8%.

Consider `CC(=O)/C(=C/c1ccc(-c2ccccc2)cc1)C(=O)c1ccccc1`, for which the growth is 5.97% (active) with SR leukemia; 39.9% in the test with RPMI-8226 leukemia; 84.5% in the test on OVCAR-8 ovarian; 106% in the test on OVCAR-5 ovarian; 85.8% with OVCAR-4 ovarian; 95.4% with SK-OV-3 ovarian. Also, the growth is 91% with IGROV1 ovarian, 89.4% in the test on OVCAR-3 ovarian, 102% in the test with HS 578T breast and 93.1% in the test on NCI/ADR-RES ovarian.

Take `COc1ccc2cn3c4ccc(O)cc4[nH]c(=O)c3c2c1`: the growth in the test on SR leukemia is 16.1%; with RPMI-8226 leukemia, 13.2%; in the test with OVCAR-8 ovarian it was 12.7%; with OVCAR-5 ovarian, 21%; in the test on OVCAR-4 ovarian, -2.67% (active); with SK-OV-3 ovarian, -1.15% (active). Moreover, the growth in the test with IGROV1 ovarian is 17.6%; in the test with OVCAR-3 ovarian, -7.15% (active); with HS 578T breast it was -22.4% (active); in the test with NCI/ADR-RES ovarian, -39% (active).

`CC(O)C(N)=O` (stereo not given): the growth in the test with SR leukemia is 102%; in the test with RPMI-8226 leukemia, 111%; in the test with OVCAR-8 ovarian, 110%; in the test on OVCAR-5 ovarian, 101%; with OVCAR-4 ovarian it was 97.4%; in the test on SK-OV-3 ovarian, 110%. Besides, the growth in the test on IGROV1 ovarian was 116%; in the test with OVCAR-3 ovarian it was 107%; in the test on HS 578T breast, 108%; with NCI/ADR-RES ovarian, 118%.

As to `COc1ccc(-c2nc(SCC(C)C)nc(Nc3ccc([N+](=O)[O-])cc3)c2C#N)cc1`, the growth was 54.4% in the test with SR leukemia; 93.9% with RPMI-8226 leukemia; 93.4% with OVCAR-8 ovarian; 106% with OVCAR-5 ovarian; 37.5% in the test on OVCAR-4 ovarian; 99.2% in the test on SK-OV-3 ovarian. Besides, the growth in the test with IGROV1 ovarian is 94.3%; in the test on OVCAR-3 ovarian, 81.5%; with HS 578T breast it was 90.4%; with NCI/ADR-RES ovarian, 101%.

As to `Cc1c(O)c(N=Nc2ccc(C(=O)O)c(O)c2)c2ccccc2c1O`, the growth with SR leukemia was 85.8%; in the test on RPMI-8226 leukemia, 106%; in the test on OVCAR-8 ovarian, 96.9%; in the test on OVCAR-5 ovarian, 25.5%; in the test on OVCAR-4 ovarian, 107%; in the test on SK-OV-3 ovarian it was 95.5%. Besides, the growth in the test with IGROV1 ovarian is -25.9% (active); in the test on OVCAR-3 ovarian it was 108%; in the test with HS 578T breast, 94.7%; in the test with NCI/ADR-RES ovarian, 110%.

`COC(=O)/C(Br)=C/c1c[nH]c2ccc(Br)cc12`: the growth in the test on SR leukemia was -6.18% (active); with RPMI-8226 leukemia, 53.9%; in the test with OVCAR-8 ovarian, 86.6%; in the test with OVCAR-5 ovarian it was 72.3%; in the test on OVCAR-4 ovarian, 87.2%; in the test with SK-OV-3 ovarian, 92%. Moreover, the growth with IGROV1 ovarian is -17.7% (active); in the test on OVCAR-3 ovarian it was 82.6%; in the test on HS 578T breast it was 100%; in the test with NCI/ADR-RES ovarian, 80.4%.

Turning to `CC(C)(C)c1cc(C[P+](c2ccc(Cl)cc2)(c2ccc(Cl)cc2)c2ccc(Cl)cc2)cc(C(C)(C)C)c1O`, the growth was 39.5% with SR leukemia; 10.9% in the test on RPMI-8226 leukemia; 85.8% in the test with OVCAR-8 ovarian; 105% in the test on OVCAR-5 ovarian; 79.2% in the test with OVCAR-4 ovarian; 88.9% in the test with SK-OV-3 ovarian. Moreover, the growth is 52.1% with IGROV1 ovarian, 90.3% with OVCAR-3 ovarian, 105% with HS 578T breast and 97.2% in the test on NCI/ADR-RES ovarian.

Turning to `O=c1[nH]c(=S)[nH]c(O)c1/C=C1\C=Nc2ccccc21`, the growth with SR leukemia was 5.51% (active); in the test with RPMI-8226 leukemia, 72.2%; in the test with OVCAR-8 ovarian, 48.6%; with OVCAR-5 ovarian it was 96%; with OVCAR-4 ovarian it was 91.9%; in the test with SK-OV-3 ovarian it was 104%. For the same compound, the growth is 40.3% with IGROV1 ovarian, 33.3% with OVCAR-3 ovarian, 71.7% with HS 578T breast and 87.9% with NCI/ADR-RES ovarian.

As to `CCCCCCC(=O)C(C)C`, the growth with SR leukemia was 90.7%; with RPMI-8226 leukemia, 105%; in the test with OVCAR-8 ovarian, 99.1%; in the test with OVCAR-5 ovarian, 110%; with OVCAR-4 ovarian, 110%; with SK-OV-3 ovarian it was 110%. In addition, the growth in the test with IGROV1 ovarian was 102%; with OVCAR-3 ovarian, 107%; in the test with HS 578T breast, 105%; in the test with NCI/ADR-RES ovarian it was 103%.
